Source: PubChem BioAssay (NCATS)
Results filed as inconclusive are left out. The source made the active and inactive calls. Unless noted, calls follow the shape of the dose curve; as a rule, active = well fitted curve in the direction sought with a large enough effect; inconclusive = small, poorly fitted or top-dose-only effect, or another doubt; inactive = no such curve, though single readings can be large; an effect the other way counts as inactive or inconclusive.

Columns and labels:
[1] = target: Cytochrome P450 1A2 (Homo sapiens) (UniProt P05177); test: p450-cyp1a2 (AID 410; calls by dose curve; also: potency is read from the fitted curve at half-maximal effect)
Procedure, shortened: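 Luminescent demethylation readout: Luciferin-ME (100uM, equal to Km) turned over by 20nM CYP1A2 for 60 min at room temperature after NADPH regeneration addition, following 10 min compound preincubation. Normalization used 57 uM furafylline as full inhibition.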

[2] = target: Glucocorticoid receptor (Homo sapiens) (UniProt P04150); test: GR-GFP Redistribution (AID 450;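 active = compounds whose dose series gives a full or clear partial fitted curve of increased nuclear translocation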; also: potency is read from the fitted curve at half-maximal effect); settings: U2OS GR-GFP nuclear translocation, laser cytometry, 2 h
[3] = target: Glucocorticoid receptor (Homo sapiens) (UniProt P04150); test: GR-EFC Redistribution (AID 451; calls by dose curve; also: potency is read from the fitted curve at half-maximal effect); settings: CHO-K1 GR-EFC translocation, beta-gal luminescence, 2 h
Procedure, shortened: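 CHO-K1 cells expressing nuclear EA and GR-ED fragments of b-gal; compounds titrated up to 46 uM final, 2 h at 37 C. GR nuclear translocation read as complemented b-gal luminescence after 1 h RT detection.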

[4] = target: Mitogen-activated protein kinase 10 (Mus musculus) (UniProt Q61831); test: JNK3 AlphaScreen Assay (AID 530; active = well fitted curve in either direction with a large enough effect, not every such curve was filed as active;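 also: kinase came from lysate of stimulated human HepG2 cells; signal reports phosphorylation of biotinylated GST-cJun 1-79 at Ser73 with 10 µM ATP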)
Procedure, shortened: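 Activity was read by AlphaScreen after JNK3-containing HepG2 lysate (cytokine pre-activated) phosphorylated biotinylated GST-cJun with 10 uM ATP at room temperature. Phospho-Ser73 cJun antibody with Protein-A acceptor beads provided detection.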

[5] = target: Guanine nucleotide-binding protein G(i) subunit alpha-1 (Homo sapiens) (UniProt P63096); test: qHTS Assay for Inhibitors of RGS12 GoLoco Motif Activity (Green Fluorophore) (AID 879);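 also: negative values mean loss of peptide binding seen as reduced polarization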
Procedure, shortened: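 A drop in FITC polarization marked displacement of the FITC-tagged RGS12 GoLoco peptide (10 nM) from Gαi1 (50 nM). Compounds were incubated 10 min at room temperature in Tris pH 7.5 buffer containing 150 mM NaCl, 0.1 mM GDP and 0.05% NP40; unlabeled peptide titration served as control.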

[6] = qHTS Assay for Identification of Small Molecule Agonists for Thrombopoietin (TPO) Signaling Pathway (AID 917)
Procedure, shortened: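 Quantitative HTS for pathway activators: compounds were pin-transferred onto IL-3-starved Ba/F3 cells expressing human TPO receptor, TPO was added at its EC50 (26 pM final), and after 24 hrs at 37 C reporter luciferase was measured.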

[7] = target: Muscarinic acetylcholine receptor M1 (Rattus norvegicus) (UniProt P08482); test: qHTS Assay for Antagonists of Acetylcholine Muscarinic M1 Receptor: Measurement of IP-One Response (AID 944); also: nearly all actives have a fitted effect of over 75% in size
Procedure, shortened: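 IP1 accumulation measured via TR-FRET between d2-IP1 and Eu-cryptate anti-IP1 antibody after carbachol (200 nM, EC80) stimulation for 30 min; rat M1-transfected CHO cells received compound 10 min before agonist.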

[8] = target: Pyruvate kinase (Leishmania mexicana) (UniProt Q27686); test: qHTS Validation Assay for Inhibitors of Leishmania Mexicana Pyruvate Kinase (AID 945)
Procedure, shortened: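 Eight-point qHTS titrations; enzyme 0.2 nM LmPYK (E451W mutant); substrates 0.5 mM PEP, 0.1 mM ADP; 7 mM MgCl2; 1 h room temperature; PKLight luminescence normalized to neutral control.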

[9] = target: Pyruvate kinase PKM (Homo sapiens) (UniProt P14618); test: qHTS Assay for Activators of Human Muscle Pyruvate Kinase (AID 954; active = well fitted curve in the direction sought with a large enough effect, not every such curve was filed as active)
Procedure, shortened: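 Compound pinned into substrate mix (0.5 mM PEP, 0.1 mM ADP), then 0.1 nM PKM2 added; 1 h, RT. Stop/detection luciferase reagent added, luminescence read. Normalized to no-inhibition and no-enzyme or reference-inhibitor controls.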

[10] = target: Alpha-galactosidase A (Homo sapiens) (UniProt P06280); test: Counterscreen for Glucocerebrosidase Inhibitors: qHTS Assay for Human alpha-Galactosidase at pH 4.5 (AID 992)
Procedure, shortened: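 Steps: enzyme (2 nM final), then compound across 0.7 nM to 77 uM, then 80 uM fluorogenic galactopyranoside substrate; incubate 20 min at room temperature; quench at pH 10; measure fluorescence at 365/440 nm.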

[11] = target: alpha-glucosidase (Oryza sativa, rice) (UniProt Q653V4); test: Counterscreen for Glucocerebrosidase Inhibitors: qHTS Assay for Rice alpha-Glucosidase at pH 5.0 (AID 997)
Procedure, shortened: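 Endpoint fluorogenic assay at pH 5.0: compounds (0.7 nM to 77 uM) titrated against 4 nM rice enzyme and 400 uM 4-MU-alpha-glucoside for 20 min at room temperature; NaOH/glycine stop, read ex 365/em 440 nm, Hill-fitted AC50.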

[12] = Cytometric Cell-Based qHTS for Inhibitors of the mTORC1 Signaling Pathway in MEF (Tsc2-/-, p53-/-) Cells (AID 2660);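 also: percent of cells above a phospho-rpS6 to PI ratio cutoff in each well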
Procedure, shortened: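 Tsc2-/-, p53-/- MEFs (empty vector) exposed to compound 24 h at 37 C, fixed, stained with Alexa-488 anti-phospho-rpS6 Ser235/236 and propidium iodide. Acumen laser scanning; phospho-S6/PI ratio thresholded against 7.5 nM rapamycin, reported as % positive cells.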

[13] = High Content Imaging Cell-Based qHTS for Inhibitors of the mTORC1 Signaling Pathway in MEF (Tsc2-/-, p53-/-) Cells (AID 2666); settings: at 38.3 µM (top of the series);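 also: percent of cells scored positive for phospho-rpS6 Ser235/236 immunostaining by imaging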
Procedure, shortened: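 MEF Tsc2-/- p53-/- (empty vector), DMEM/10% FBS; cpd 24 h 37 °C; PFA fix, Alexa-488 p-rpS6 S235/236 Ab, Hoechst; imaged; rapamycin-defined inhibition; % positive cells/well.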

[14] = High Content Imaging Cell-Based qHTS for Inhibitors of the mTORC1 Signaling Pathway in MEF Cells (AID 2667);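 also: Tsc2-/- p53-/- MEFs stably re-expressing wild-type Tsc2 exposed 24 h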
Procedure, shortened: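 Read-out is the share of phospho-rpS6-positive cells per well, from Hoechst-normalized Alexa-488 Ser235/236 staining imaged on IN Cell. Cells: WT Tsc2-expressing Tsc2-/-, p53-/- MEFs exposed to compound for 24 hrs.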

[15] = Cytometry Cell-Based qHTS for Inhibitors of the mTORC1 Signaling Pathway in MEF cells (AID 2668);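 also: Tsc2-/- p53-/- mouse embryonic fibroblasts stably re-expressing wild-type Tsc2; percent cells positive for phospho-rpS6 Ser235/236 relative to propidium iodide stain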
Procedure, shortened: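 Pathway inhibition in WT Tsc2-rescued Tsc2-/-, p53-/- MEFs is measured as the Alexa-488 phospho-rpS6 to propidium iodide intensity ratio after 24 hrs of compound at 37 degree Celsius. PI-stained cell number gives viability.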

[16] = target: Ubiquitin carboxyl-terminal hydrolase 2 (Homo sapiens) (UniProt O75604); test: qHTS Validation Assay for Inhibitors of Ubiquitin-specific Protease USP2a Using CHOP2 as the Reporter (AID 463106)
Procedure, shortened: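 Fluorescence read-out at Ex 485nm/Em 531nm after 60min RT, following addition of 25nM Ub-CHOP2 plus 25nM reporter substrate to USP2 core (10nM) pretreated 30min with compound. Data normalized to NEM full inhibition; concentration-response curves fitted.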

[17] = target: DNA polymerase III PolC-type (Bacillus subtilis (strain 168)) (UniProt P13267); test: qHTS Validation Assay for the Inhibitors of DNA Replication in Gram-Positive Bacteria (AID 485295);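 also: reconstituted holoenzyme with PolC plus beta clamp SSB and primase; PicoGreen fluorescence of double-stranded DNA made on primed circular M13 template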
Procedure, shortened: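 Primed replication of single-stranded M13Gori by a four-protein B. subtilis holoenzyme is measured at room temperature. Double-stranded product is quantified by PicoGreen fluorescence after an EDTA stop; inhibition is scaled between DMSO and EDTA controls.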

[18] = target: Tumor susceptibility gene 101 protein (Homo sapiens) (UniProt Q99816); test: qHTS Validation Assay for Iinhibitors of HIV-1 Budding by Blocking the Interaction of PTAP/TSG101 (AID 485342; calls by dose curve)
Procedure, shortened: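 Fluorescence anisotropy measured PTAP-Tsg101 interaction. Final concentrations were 10 uM protein domain and 50 nM labeled peptide, equilibrated 20 min at room temperature.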

[19] = target: Beta-2 adrenergic receptor (Homo sapiens) (UniProt P07550); test: qHTS validation assay of beta-arrestin-biased ligands of beta2-adrenergic receptor (AID 485366)
Procedure, shortened: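 qHTS, Tango cells, 1500 cells/well, DMEM + 1% FBS. Cpd 18 hr at 37 degrees C. Luciferin/ATP/CoA detection mix, 15 min RT, luminescence read. %Activity from corrected signal; CRC fit, curve class.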

Measured: Potency

Sequence of Glucocorticoid receptor (Homo sapiens) (P04150 whole entry, looked up, the tested form may be a part): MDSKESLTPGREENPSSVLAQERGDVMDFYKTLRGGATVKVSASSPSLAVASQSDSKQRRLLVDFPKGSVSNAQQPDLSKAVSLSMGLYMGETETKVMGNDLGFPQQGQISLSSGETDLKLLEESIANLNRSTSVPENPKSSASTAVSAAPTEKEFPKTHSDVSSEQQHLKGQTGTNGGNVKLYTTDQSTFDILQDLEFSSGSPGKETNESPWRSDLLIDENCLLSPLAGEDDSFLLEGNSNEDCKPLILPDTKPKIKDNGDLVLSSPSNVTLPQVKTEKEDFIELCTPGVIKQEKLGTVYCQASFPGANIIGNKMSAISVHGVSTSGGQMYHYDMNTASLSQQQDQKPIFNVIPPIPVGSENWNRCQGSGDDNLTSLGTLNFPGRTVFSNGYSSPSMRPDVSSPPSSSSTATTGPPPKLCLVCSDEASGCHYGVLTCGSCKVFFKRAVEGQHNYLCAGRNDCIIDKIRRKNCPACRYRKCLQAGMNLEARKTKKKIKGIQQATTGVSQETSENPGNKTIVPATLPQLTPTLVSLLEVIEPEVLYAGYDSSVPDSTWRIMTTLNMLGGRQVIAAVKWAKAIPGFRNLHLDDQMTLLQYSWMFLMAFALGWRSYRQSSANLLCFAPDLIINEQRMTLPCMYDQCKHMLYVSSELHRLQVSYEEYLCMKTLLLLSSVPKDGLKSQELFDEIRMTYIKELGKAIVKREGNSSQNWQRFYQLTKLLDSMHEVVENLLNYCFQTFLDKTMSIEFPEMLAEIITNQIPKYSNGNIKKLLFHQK
Sequence of Pyruvate kinase (Leishmania mexicana) (Q27686 2-499 E452W): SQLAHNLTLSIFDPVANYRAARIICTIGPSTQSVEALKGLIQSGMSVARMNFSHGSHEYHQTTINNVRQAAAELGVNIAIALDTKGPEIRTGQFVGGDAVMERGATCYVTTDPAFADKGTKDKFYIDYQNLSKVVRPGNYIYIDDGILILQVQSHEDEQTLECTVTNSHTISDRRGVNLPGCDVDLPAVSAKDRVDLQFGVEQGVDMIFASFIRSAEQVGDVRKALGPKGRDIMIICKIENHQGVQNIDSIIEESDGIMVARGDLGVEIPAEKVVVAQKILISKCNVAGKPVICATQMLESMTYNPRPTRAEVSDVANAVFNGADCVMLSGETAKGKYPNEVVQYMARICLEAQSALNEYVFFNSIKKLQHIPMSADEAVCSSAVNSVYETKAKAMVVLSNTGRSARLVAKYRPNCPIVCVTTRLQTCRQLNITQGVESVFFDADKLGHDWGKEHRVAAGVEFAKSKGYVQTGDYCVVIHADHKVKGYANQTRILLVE
Sequence of Guanine nucleotide-binding protein G(i) subunit alpha-1 (Homo sapiens) (P63096 whole entry, looked up): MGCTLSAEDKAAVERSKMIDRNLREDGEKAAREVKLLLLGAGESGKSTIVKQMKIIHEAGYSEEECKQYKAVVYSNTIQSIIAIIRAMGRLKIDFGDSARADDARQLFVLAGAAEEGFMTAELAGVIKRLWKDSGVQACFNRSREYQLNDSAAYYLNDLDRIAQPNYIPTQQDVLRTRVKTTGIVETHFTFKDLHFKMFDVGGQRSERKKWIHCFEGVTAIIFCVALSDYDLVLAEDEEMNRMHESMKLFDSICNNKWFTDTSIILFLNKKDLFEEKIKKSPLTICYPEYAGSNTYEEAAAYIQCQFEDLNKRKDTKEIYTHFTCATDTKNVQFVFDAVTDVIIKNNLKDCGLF
Sequence of DNA polymerase III PolC-type (Bacillus subtilis (strain 168)) (P13267 whole entry, looked up): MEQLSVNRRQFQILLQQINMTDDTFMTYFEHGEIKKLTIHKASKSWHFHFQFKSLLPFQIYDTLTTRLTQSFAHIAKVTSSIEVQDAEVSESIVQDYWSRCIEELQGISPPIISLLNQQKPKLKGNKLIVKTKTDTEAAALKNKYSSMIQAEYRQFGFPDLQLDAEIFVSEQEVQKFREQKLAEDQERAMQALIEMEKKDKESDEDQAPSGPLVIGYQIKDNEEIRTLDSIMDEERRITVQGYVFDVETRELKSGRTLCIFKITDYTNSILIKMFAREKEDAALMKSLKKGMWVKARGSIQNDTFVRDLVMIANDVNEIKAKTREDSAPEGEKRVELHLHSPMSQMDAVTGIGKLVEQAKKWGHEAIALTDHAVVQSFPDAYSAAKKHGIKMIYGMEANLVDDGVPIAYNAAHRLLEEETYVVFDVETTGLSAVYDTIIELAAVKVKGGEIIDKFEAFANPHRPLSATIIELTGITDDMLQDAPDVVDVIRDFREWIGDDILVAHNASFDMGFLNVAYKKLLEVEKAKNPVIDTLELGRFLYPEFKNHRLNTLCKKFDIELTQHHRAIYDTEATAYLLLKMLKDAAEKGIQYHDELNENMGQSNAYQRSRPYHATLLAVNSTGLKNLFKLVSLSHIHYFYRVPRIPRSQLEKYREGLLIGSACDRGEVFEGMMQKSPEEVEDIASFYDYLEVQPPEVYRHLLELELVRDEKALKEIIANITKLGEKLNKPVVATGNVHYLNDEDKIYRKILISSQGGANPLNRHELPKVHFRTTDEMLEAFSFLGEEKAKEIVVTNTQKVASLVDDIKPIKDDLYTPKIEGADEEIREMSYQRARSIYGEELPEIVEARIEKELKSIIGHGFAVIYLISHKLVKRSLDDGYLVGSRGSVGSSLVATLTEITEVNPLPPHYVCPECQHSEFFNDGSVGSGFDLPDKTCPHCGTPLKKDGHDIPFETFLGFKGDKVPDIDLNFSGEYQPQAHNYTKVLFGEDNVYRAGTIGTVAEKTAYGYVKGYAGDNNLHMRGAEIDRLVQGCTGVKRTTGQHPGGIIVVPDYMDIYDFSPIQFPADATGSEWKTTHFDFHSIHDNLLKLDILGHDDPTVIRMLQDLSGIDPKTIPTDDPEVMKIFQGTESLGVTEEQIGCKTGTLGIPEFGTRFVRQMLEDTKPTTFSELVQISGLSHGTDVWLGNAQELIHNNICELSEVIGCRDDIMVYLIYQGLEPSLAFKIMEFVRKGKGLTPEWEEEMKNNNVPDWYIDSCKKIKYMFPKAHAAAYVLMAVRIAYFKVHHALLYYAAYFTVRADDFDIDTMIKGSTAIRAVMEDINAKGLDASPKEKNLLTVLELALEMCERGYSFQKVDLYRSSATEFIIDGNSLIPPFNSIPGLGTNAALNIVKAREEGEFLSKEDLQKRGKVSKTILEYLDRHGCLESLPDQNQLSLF
Sequence of Tumor susceptibility gene 101 protein (Homo sapiens) (Q99816 whole entry, looked up, the tested form may be a part): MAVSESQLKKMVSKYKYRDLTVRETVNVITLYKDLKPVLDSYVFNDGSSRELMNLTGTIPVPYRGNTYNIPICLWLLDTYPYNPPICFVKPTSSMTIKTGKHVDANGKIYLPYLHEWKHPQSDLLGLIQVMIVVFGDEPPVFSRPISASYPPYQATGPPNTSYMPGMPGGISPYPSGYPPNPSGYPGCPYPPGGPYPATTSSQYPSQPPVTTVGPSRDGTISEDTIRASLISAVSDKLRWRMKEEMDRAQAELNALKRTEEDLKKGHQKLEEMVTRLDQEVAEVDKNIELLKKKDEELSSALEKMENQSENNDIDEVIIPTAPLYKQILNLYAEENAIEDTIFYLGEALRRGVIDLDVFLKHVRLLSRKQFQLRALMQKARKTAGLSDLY
Sequence of Alpha-galactosidase A (Homo sapiens) (P06280 whole entry, looked up): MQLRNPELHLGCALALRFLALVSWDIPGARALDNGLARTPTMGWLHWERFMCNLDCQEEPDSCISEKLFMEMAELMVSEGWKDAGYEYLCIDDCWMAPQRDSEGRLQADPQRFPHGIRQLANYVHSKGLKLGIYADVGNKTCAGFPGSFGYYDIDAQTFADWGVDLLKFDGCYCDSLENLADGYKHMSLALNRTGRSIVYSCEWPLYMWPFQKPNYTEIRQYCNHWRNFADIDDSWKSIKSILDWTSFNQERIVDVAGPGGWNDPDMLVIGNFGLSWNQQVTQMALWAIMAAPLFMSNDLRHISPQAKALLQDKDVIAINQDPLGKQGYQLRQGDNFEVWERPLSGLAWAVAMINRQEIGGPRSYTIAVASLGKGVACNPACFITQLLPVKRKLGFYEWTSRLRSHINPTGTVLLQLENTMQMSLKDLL
Sequence of Beta-2 adrenergic receptor (Homo sapiens) (P07550 whole entry, looked up): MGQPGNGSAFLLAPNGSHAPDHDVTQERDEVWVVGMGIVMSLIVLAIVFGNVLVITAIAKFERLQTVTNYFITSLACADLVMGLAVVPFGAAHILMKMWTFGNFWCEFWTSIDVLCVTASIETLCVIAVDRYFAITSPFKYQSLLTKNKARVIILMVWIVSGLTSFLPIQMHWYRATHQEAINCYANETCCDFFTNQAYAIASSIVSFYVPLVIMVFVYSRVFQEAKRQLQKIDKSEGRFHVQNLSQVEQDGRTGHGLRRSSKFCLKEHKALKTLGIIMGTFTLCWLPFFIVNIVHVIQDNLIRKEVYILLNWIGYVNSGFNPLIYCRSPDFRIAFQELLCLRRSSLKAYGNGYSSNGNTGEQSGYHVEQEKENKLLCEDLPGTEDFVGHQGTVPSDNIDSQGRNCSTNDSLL
Sequence of Pyruvate kinase PKM (Homo sapiens) (P14618 whole entry, looked up): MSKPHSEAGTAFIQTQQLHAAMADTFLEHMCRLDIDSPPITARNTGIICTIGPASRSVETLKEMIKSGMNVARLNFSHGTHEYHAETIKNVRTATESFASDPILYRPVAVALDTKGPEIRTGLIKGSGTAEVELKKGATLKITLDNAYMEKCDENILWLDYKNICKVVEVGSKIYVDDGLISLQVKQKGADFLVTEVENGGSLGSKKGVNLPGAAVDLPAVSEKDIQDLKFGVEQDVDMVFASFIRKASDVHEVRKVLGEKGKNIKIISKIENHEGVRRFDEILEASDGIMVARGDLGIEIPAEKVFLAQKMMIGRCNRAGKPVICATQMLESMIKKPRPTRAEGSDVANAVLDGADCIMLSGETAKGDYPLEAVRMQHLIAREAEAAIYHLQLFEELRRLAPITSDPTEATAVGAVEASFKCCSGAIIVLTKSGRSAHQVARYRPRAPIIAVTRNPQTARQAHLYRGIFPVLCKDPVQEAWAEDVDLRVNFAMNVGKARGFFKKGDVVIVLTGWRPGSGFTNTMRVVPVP

CC[C@@H](CO)Nc1nc(NCc2ccccc2)c2ncn(C(C)C)c2n1
active: [1] 12.6 µM
inactive: [2] > 46 µM | [3] > 46 µM | [4] | [5] | [6] | [7] | [8] | [9] | [10] | [11] | [12] | [13] | [14] | [15] | [16] | [17] | [18] | [19]
